Targets with a hit are over-represented here; the source holds about 8,800 in all. About 0.5% of all pairs of compound and target were hits.
Experiments:
Test in all cases: log2 fold change, soluble protein after heating vs DMSO (PISA); higher = thermal stabilisation; K562 lysate, 10 uM; active = over 0.2 and 3.5 SD of the protein, either way, in both replicates (recomputed)
[1] = compound: C1=CC=C(C=C1)[C@H](COC2=CC3=C(C=C2)NC(=O)N3)NC(=O)C4=CC=CN(C4=O)CC5=CC(=C(C=C5)F)F
In short: (§1)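 Log-two fold change in thermal stability relative to solvent controls is reported from duplicates. For each sample, crude K562 extract from dounce-homogenised pellets in PBS pH 7.4 with 1 mM MgCl2, at 1 mg/mL protein, was treated with 10 μM compound for 30 min. Aliquots heated for 3 min across 48°C-58°C were pooled, brought to 0.5% NP-40 at 4°C and cleared at 21,000xg for 90 min. The supernatant was quantified by TMTpro 16plex LC-MS/MS with channel sums equalised.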

[2] = compound: CC1=C(SC2=C1C(=N[C@H](C3=NN=C(N32)C)CC(=O)N)C4=CC=C(C=C4)Cl)C
In short: as §1

[3] = compound: CC1=C2C(=CC=C1)N=C(N(C2=O)C3=CC=CC=C3C)CN4C=NC5=C(N=CN=C54)N
In short: as §1

[4] = compound: Cc1sc2c(c1C)C(c1ccc(Cl)cc1)=N[C@@H](CC(=O)OC(C)(C)C)c1nnc(C)n1-2
In short: as §1

[5] = compound: c1ccc([C@@H]2C[C@H]2NC2CCNCC2)cc1
In short: as §1

Measured: log2 fold change

GLUL (UniProt P15104)
inactive: [1] -0.011 | [2] -0.063 | [3] -0.085 | [4] 0.031 | [5] 0.053

HNRNPAB isoform 3 (UniProt Q99729)
inactive: [1] -0.015 | [2] 0.023 | [3] -0.025 | [4] 0.01 | [5] -0.069

HAUS2 (UniProt Q9NVX0)
inactive: [1] -0.186 | [2] 0.148 | [3] 0.077 | [4] 0.016 | [5] 0.176

HAUS3 (UniProt Q68CZ6)
UniProt Q68CZ6, sequence (Q68CZ6 whole entry, looked up): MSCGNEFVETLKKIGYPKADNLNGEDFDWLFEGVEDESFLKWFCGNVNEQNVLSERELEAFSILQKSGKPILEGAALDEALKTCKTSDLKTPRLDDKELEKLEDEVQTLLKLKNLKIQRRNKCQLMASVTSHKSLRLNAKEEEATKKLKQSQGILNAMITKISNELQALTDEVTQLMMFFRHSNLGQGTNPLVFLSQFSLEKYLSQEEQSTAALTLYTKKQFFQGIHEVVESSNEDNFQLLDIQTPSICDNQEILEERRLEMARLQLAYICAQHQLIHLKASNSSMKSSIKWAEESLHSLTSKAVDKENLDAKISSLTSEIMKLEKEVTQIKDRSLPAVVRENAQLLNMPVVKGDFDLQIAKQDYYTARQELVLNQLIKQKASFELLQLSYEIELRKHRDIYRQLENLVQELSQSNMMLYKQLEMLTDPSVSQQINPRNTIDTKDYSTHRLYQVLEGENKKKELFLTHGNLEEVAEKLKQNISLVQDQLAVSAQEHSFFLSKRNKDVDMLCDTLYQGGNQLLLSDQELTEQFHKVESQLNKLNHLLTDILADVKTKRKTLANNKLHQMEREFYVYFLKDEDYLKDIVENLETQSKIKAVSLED
inactive: [1] -0.035 | [2] 0.023 | [3] 0.051 | [4] -0.032 | [5] 0.064

GYPA (UniProt P02724)
inactive: [1] 0.071 | [2] -0.055 | [3] -0.002 | [4] 0.138 | [5] 0.236

GNL3 (UniProt Q9BVP2)
UniProt Q9BVP2, sequence (Q9BVP2 whole entry, looked up): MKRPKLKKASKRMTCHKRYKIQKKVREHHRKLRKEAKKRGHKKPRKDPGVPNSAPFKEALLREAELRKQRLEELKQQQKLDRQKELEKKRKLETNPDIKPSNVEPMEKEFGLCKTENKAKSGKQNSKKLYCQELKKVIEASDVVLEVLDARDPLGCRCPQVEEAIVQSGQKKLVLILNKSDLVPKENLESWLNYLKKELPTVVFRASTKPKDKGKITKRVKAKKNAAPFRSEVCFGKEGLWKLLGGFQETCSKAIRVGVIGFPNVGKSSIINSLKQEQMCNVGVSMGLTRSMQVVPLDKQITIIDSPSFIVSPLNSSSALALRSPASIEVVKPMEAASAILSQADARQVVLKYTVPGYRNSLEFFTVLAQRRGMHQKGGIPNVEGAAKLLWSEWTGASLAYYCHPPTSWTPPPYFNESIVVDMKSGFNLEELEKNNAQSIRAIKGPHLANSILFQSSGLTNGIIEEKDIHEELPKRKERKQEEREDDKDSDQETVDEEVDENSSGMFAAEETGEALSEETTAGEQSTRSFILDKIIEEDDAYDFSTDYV
inactive: [1] 0.018 | [2] 0.087 | [3] 0.006 | [4] -0.023 | [5] 0.041

GTPBP2 (UniProt Q9BX10)
inactive: [1] 0.019 | [2] 0.021 | [3] 0.025 | [4] 0.049 | [5] 0.034

INTS1 (UniProt Q8N201)
inactive: [1] -0.017 | [2] 0.065 | [3] -0.045 | [4] 0.019 | [5] 0.004

ILRUN (UniProt Q9H6K1)
inactive: [1] 0.078 | [2] -0.021 | [3] 0.03 | [4] 0.009 | [5] 0.028

IMPACT (UniProt Q9P2X3)
UniProt Q9P2X3, sequence (Q9P2X3 whole entry, looked up): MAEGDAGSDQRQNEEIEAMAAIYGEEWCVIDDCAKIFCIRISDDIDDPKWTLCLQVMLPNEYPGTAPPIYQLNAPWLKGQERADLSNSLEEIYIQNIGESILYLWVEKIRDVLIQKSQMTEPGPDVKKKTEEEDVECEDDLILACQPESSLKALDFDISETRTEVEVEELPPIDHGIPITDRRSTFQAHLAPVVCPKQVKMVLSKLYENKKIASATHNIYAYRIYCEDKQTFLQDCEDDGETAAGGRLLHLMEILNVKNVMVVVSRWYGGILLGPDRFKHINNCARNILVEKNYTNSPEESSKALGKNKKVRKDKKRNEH
inactive: [1] 0.093 | [2] -0.07 | [3] -0.18 | [4] -0.067 | [5] -0.13

HECTD4 (UniProt J3KPF0)
inactive: [1] -0.013 | [2] 0.023 | [3] 0.068 | [4] -0.03 | [5] 0.043

GTF3C3 (UniProt Q9Y5Q9)
inactive: [1] -0.018 | [2] -0.019 | [3] 0.03 | [4] -0.052 | [5] 0.032

HLCS (UniProt P50747)
inactive: [1] -0.027 | [2] 0.027 | [3] 0.011 | [4] -0.006 | [5] 0.038

HACE1 (UniProt Q8IYU2)
UniProt Q8IYU2, sequence (Q8IYU2 whole entry, looked up): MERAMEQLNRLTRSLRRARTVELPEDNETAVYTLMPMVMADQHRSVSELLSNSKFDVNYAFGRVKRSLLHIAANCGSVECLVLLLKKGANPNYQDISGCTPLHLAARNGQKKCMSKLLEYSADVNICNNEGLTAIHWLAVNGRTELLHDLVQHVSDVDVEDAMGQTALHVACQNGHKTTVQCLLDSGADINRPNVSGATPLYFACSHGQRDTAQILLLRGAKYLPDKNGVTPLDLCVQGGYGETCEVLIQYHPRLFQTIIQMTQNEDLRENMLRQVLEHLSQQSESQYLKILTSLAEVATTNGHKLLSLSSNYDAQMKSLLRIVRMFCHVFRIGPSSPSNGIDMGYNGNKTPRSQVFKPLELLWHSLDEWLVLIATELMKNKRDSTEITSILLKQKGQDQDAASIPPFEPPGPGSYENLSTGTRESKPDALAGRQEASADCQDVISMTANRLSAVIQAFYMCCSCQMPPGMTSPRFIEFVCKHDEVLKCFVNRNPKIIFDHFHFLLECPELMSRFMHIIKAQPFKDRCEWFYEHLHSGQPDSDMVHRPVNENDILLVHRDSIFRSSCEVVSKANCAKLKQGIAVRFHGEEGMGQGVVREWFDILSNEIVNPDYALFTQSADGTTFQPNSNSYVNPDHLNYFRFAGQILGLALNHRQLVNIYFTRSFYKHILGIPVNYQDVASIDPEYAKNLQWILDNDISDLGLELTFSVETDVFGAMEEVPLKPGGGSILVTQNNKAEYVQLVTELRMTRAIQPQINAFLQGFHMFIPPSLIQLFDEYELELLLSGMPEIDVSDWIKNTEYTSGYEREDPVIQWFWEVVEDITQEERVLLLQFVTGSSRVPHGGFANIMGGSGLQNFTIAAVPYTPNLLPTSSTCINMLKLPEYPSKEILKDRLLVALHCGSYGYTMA
inactive: [1] -0.03 | [2] 0.08 | [3] 0.07 | [4] -0.115 | [5] -0.377

GSTM4 (UniProt Q03013)
inactive: [1] -0.04 | [2] -0.053 | [3] 0.03 | [4] 0.09 | [5] -0.016

HAUS4 (UniProt Q9H6D7)
UniProt Q9H6D7, sequence (Q9H6D7 whole entry, looked up): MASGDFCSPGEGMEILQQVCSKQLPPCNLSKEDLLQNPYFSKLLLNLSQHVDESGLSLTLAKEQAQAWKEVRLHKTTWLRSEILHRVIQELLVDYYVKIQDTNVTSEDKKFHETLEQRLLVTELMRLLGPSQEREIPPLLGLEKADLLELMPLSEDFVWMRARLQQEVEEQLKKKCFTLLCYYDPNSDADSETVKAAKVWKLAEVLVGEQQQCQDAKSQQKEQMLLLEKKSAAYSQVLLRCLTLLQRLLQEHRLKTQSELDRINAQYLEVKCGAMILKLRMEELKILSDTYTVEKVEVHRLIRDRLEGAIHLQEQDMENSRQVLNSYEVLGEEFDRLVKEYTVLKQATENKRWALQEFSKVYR
inactive: [1] -0.009 | [2] -0.043 | [3] 0.019 | [4] 0.019 | [5] 0.02

GOLPH3 (UniProt Q9H4A6)
inactive: [1] -0.067 | [2] 0.018 | [3] 0.022 | [4] -0.089 | [5] 0.008

GPX4 (UniProt P36969)
inactive: [1] 0.018 | [2] -0.01 | [3] 0.036 | [4] -0.03 | [5] 0.048

HDLBP, A0A024R4E5
inactive: [1] -0.024 | [2] -0.013 | [3] 0.017 | [4] -0.018 | [5] 0.008

H4C1 (UniProt P62805)
active: [4] 0.664
inactive: [1] -0.063 | [2] 0.037 | [3] -0.031 | [5] 0.125

GIT1 (UniProt Q9Y2X7)
inactive: [1] 0.013 | [2] -0.008 | [3] 0.009 | [4] 0.093 | [5] 0.073

KHK isoform 2 (UniProt P50053)
UniProt P50053, sequence (P50053 whole entry, looked up): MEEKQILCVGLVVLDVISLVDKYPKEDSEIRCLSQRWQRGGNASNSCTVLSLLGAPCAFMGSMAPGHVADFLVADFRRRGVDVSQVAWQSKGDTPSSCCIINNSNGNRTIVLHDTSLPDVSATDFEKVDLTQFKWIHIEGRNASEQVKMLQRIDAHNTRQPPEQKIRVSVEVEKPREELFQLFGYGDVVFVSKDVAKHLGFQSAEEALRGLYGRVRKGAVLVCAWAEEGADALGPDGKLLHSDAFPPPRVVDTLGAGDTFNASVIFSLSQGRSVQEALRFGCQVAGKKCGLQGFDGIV
inactive: [1] -0.01 | [2] 0.034 | [3] -0.003 | [4] -0.137 | [5] 0.142

KBTBD4 isoform 2 (UniProt Q9NVX7)
inactive: [1] -0.014 | [2] -0.003 | [3] -0.106 | [4] -0.025 | [5] 0.016

INF2 (UniProt Q27J81)
inactive: [1] 0.016 | [2] 0.017 | [3] 0.015 | [4] -0.014 | [5] -0.06

HMGN5 (UniProt P82970)
inactive: [1] 0.033 | [2] 0.05 | [3] -0.008 | [4] -0.026 | [5] 0.083

HMGB2 (UniProt P26583)
inactive: [1] 0.022 | [2] -0.069 | [3] -0.03 | [4] 0.036 | [5] 0.161

INTS10 (UniProt Q9NVR2)
inactive: [1] -0.015 | [2] -0.057 | [3] 0.023 | [4] -0.077 | [5] -0.003

HDAC10 (UniProt Q969S8)
inactive: [1] -0.076 | [2] 0.115 | [3] 0.21 | [4] 0.197 | [5] -0.055

H2AFY (UniProt O75367)
UniProt O75367, sequence (O75367 whole entry, looked up): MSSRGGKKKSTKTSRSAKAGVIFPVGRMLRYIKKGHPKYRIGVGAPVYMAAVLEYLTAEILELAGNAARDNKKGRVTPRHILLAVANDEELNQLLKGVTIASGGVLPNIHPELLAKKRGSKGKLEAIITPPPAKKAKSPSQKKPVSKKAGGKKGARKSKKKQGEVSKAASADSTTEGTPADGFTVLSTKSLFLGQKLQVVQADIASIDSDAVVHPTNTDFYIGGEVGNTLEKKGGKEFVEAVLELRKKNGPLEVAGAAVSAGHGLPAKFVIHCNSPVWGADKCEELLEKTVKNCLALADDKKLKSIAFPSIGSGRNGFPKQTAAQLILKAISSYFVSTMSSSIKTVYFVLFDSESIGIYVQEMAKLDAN
active: [4] 0.296
inactive: [1] -0.035 | [2] 0.045 | [3] 0.026 | [5] -0.045

HMGCS1 (UniProt Q01581)
inactive: [1] 0.043 | [2] -0.022 | [3] 0.02 | [4] 0.003 | [5] -0.009

GON4L (UniProt Q3T8J9)
inactive: [1] 0.027 | [2] 0 | [3] 0.008 | [4] 0.003
active: [5] 0.466

INTS7 (UniProt Q9NVH2)
inactive: [1] -0.06 | [2] 0.007 | [3] 0.016 | [4] 0.009 | [5] -0.001

IRF2BPL (UniProt Q9H1B7)
inactive: [1] 0.055 | [2] -0.057 | [3] 0 | [4] 0.047 | [5] -0.134

IMPDH1 isoform 6 (UniProt P20839)
inactive: [1] -0.008 | [2] 0.025 | [3] -0.009 | [4] 0.053 | [5] -0.051

INTS5 (UniProt Q6P9B9)
inactive: [1] -0.086 | [2] -0.034 | [3] -0.019 | [4] 0.015 | [5] 0.127

IARS (UniProt P41252)
inactive: [1] -0.027 | [2] 0.026 | [3] 0.025 | [4] 0.066 | [5] 0.047

ILKAP (UniProt Q9H0C8)
UniProt Q9H0C8, sequence (Q9H0C8 whole entry, looked up): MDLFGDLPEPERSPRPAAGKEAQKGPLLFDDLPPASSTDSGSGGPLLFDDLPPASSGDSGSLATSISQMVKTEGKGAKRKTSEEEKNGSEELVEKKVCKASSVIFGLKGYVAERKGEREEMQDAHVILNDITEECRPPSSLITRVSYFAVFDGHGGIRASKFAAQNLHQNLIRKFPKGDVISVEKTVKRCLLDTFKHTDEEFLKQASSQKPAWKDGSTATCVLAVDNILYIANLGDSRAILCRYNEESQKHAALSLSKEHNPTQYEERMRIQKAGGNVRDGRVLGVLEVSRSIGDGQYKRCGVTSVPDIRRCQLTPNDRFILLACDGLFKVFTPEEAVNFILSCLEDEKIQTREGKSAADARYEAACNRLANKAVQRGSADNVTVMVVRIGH
inactive: [1] -0.004 | [2] -0.004 | [3] -0.013 | [4] 0.013 | [5] 0.009

HNRNPUL2 (UniProt Q1KMD3)
inactive: [1] 0.011 | [2] 0.016 | [3] 0.015 | [4] 0.007 | [5] 0.032

HNRNPD isoform 3 (UniProt Q14103)
UniProt Q14103, sequence (Q14103 whole entry, looked up): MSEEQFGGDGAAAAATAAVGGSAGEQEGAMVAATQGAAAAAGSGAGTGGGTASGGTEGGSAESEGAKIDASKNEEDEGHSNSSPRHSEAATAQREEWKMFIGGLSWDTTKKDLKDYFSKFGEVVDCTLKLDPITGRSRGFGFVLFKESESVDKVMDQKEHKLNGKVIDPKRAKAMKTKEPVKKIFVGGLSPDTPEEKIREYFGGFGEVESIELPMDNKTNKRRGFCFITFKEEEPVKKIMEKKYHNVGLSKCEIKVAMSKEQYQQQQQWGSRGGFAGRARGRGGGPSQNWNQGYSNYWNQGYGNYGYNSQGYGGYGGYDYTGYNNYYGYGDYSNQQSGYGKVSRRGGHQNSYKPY
inactive: [1] -0.087 | [2] -0.145 | [3] 0 | [4] -0.096 | [5] -0.003

GOLGA1 (UniProt Q92805)
UniProt Q92805, sequence (Q92805 whole entry, looked up): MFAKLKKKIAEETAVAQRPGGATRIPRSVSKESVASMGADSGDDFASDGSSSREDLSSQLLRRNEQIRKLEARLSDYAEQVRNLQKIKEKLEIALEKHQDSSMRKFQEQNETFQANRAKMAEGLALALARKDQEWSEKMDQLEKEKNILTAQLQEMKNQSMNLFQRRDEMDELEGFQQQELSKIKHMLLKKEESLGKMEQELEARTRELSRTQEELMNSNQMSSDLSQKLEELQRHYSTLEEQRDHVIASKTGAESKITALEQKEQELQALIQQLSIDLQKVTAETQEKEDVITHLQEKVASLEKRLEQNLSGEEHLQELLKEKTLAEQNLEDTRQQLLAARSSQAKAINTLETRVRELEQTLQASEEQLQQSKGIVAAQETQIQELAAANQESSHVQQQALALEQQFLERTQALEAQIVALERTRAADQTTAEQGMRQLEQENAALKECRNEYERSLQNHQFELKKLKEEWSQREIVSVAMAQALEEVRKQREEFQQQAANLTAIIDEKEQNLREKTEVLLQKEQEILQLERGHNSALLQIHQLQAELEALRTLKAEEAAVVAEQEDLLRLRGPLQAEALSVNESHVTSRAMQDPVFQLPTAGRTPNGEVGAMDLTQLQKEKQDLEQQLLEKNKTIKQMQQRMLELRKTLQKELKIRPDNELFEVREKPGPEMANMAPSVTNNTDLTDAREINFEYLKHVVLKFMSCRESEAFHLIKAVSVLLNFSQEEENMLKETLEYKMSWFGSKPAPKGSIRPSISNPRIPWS
inactive: [1] -0.042 | [2] 0.045 | [3] 0.026 | [4] -0.057 | [5] 0.009

KBTBD2 (UniProt Q8IY47)
inactive: [1] 0.016 | [2] -0.005 | [3] 0.025 | [4] 0.012 | [5] -0.119

GTF2H4 (UniProt Q92759)
inactive: [1] -0.08 | [2] 0.044 | [3] 0.039 | [4] 0.015 | [5] 0.02

HMGB1 (UniProt P09429)
inactive: [1] 0.053 | [2] -0.048 | [3] 0.032 | [4] 0.056 | [5] 0.115

KDM6A (UniProt O15550)
inactive: [1] -0.024 | [2] -0.019 | [3] 0.049 | [4] -0.03 | [5] 0.008
